Where “and” joins values, the source holds several entries; their conditions need not be identical. Identical values can stand only once. Results filed as inconclusive are left out. Calls of active or inactive are those of the source. Calls come from the whole dose curve; as a rule, active = well fitted curve in the direction sought with a large enough effect; inconclusive = small, poorly fitted or top-dose-only effect, or another doubt; inactive = no such curve, though single readings can be large; an effect the other way counts as inactive or inconclusive.
How the values were obtained:
HEK293 = experiment: Cytotoxic Profiling of Annotated Libraries Using Quantitative High-Throughput Screening (AID 1296008); details: Five cell lines viability, CellTiter-Glo ATP luminescence, 48-72 h; max response: hits give low values; note: nearly all actives have a fitted effect of over 60% in size; note: potency is the fitted concentration of half-maximal effect
Procedure, shortened: (§1)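 Compounds were pin-transferred onto cells and incubated 48 or 72 hr at 37 degree Celsius, 95% humidity. CellTiter-Glo was added, plates sat 10 min at room temperature, then ATP-coupled luminescence was imaged as the viability read-out.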

HaCat = experiment: as above; details: Five cell lines viability, CellTiter-Glo ATP luminescence, 48-72 h; max response: hits give low values
Procedure, shortened: as §1

KB-3-1 = experiment: as above; details: Five cell lines viability, CellTiter-Glo ATP luminescence, 48-72 h; max response: hits give low values
Procedure, shortened: as §1

NIH3T3 [1] = experiment: as above; details: Five cell lines viability, CellTiter-Glo ATP luminescence, 48-72 h; max response: hits give low values
Procedure, shortened: as §1

MKL-1 = experiment: qHTS assay to identify novel small-molecules to repurpose for Merkel cell carcinoma treatment (AID 1296009); details: MCC and control cell lines, CellTiter-Glo viability, 72 h; series mostly up to 46 µM; note: nearly all actives have a fitted effect of over 60% in size; note: potency is the fitted concentration of half-maximal effect
Procedure, shortened: (§2)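 Viability readout: ATP luminescence (CellTiter-Glo) after 72 hr drug exposure at 37 degree celsius. Dose-response format was 8 points for NPC and 11 points for MIPE; data normalized to in-plate controls.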

UISO = experiment: as above; details: MCC and control cell lines, CellTiter-Glo viability, 72 h; series mostly up to 46 µM
Procedure, shortened: as §2

MCC-13 = experiment: as above; details: MCC and control cell lines, CellTiter-Glo viability, 72 h; series mostly up to 46 µM
Procedure, shortened: as §2

WaGa = experiment: as above; details: MCC and control cell lines, CellTiter-Glo viability, 72 h; series mostly up to 46 µM
Procedure, shortened: as §2

MCC-26 = experiment: as above; details: MCC and control cell lines, CellTiter-Glo viability, 72 h; series mostly up to 46 µM
Procedure, shortened: as §2

MKL-2 = experiment: as above; details: MCC and control cell lines, CellTiter-Glo viability, 72 h; series mostly up to 46 µM
Procedure, shortened: as §2

CRL-7250 = normal cell line; experiment: Cytotoxic Profiling of Annotated Libraries Using Quantitative High-Throughput Screening (AID 1296008); details: Five cell lines viability, CellTiter-Glo ATP luminescence, 48-72 h; max response: hits give low values; note: nearly all actives have a fitted effect of over 60% in size; note: potency is the fitted concentration of half-maximal effect
Procedure, shortened: as §1

NIH3T3 [2] = experiment: qHTS assay to identify novel small-molecules to repurpose for Merkel cell carcinoma treatment (AID 1296009); details: MCC and control cell lines, CellTiter-Glo viability, 72 h; at 44.8 µM (top of the series) unless noted; note: nearly all actives have a fitted effect of over 60% in size; note: potency is the fitted concentration of half-maximal effect
Procedure, shortened: as §2

JEG-3 = experiment: Primary qHTS to identify gynecologic anti-cancer compounds using libraries of approved drugs and bioactive compounds (AID 1345084); details: Gynecologic cancer cell panel viability, ATPlite luminescence, 48 h; series mostly up to 57.5 µM; note: nearly all actives have a fitted effect of over 55% in size
Procedure, shortened: (§3)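 Cell viability after 48 h drug treatment, ATPlite luminescence readout; five doses.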

HEK293T [3] = experiment: qHTS assay to identify novel small-molecules to repurpose for Merkel cell carcinoma treatment (AID 1296009); details: MCC and control cell lines, CellTiter-Glo viability, 72 h; series mostly up to 44.8 µM; note: nearly all actives have a fitted effect of over 60% in size; note: potency is the fitted concentration of half-maximal effect
Procedure, shortened: as §2

C33A = experiment: Primary qHTS to identify gynecologic anti-cancer compounds using libraries of approved drugs and bioactive compounds (AID 1345084); details: Gynecologic cancer cell panel viability, ATPlite luminescence, 48 h; series mostly up to 57.5 µM; note: nearly all actives have a fitted effect of over 55% in size
Procedure, shortened: as §3

CASKI = experiment: as above; details: Gynecologic cancer cell panel viability, ATPlite luminescence, 48 h; series mostly up to 57.5 µM
Procedure, shortened: as §3

Es-2 = experiment: as above; details: Gynecologic cancer cell panel viability, ATPlite luminescence, 48 h; series mostly up to 57.5 µM
Procedure, shortened: as §3

HeLa = experiment: as above; details: Gynecologic cancer cell panel viability, ATPlite luminescence, 48 h; series mostly up to 57.5 µM
Procedure, shortened: as §3

Hek293T [4] = experiment: as above; details: Gynecologic cancer cell panel viability, ATPlite luminescence, 48 h, control line for the selectivity index; series mostly up to 57.5 µM
Procedure, shortened: as §3
% is set by controls: 0 for no effect and ±100 for the full control effect.

COc1ccc(Nc2cc(-c3cnc(N)nc3)nc(N3CCOCC3)n2)cn1
active: Potency (HEK293) 1.87 µM | Potency (HaCat) 2.64 µM | Potency (KB-3-1) 2.96 µM | Potency (NIH3T3 [1]) 3.32 µM | Potency (UISO) 4.18 µM
inactive: Potency (MKL-1)

COC[C@H](NC(=O)c1cnc(C)s1)C(=O)N[C@@H](COC)C(=O)N[C@@H](Cc1ccccc1)C(=O)[C@@]1(C)CO1
active: Potency (HEK293) 0.148 µM | Potency (HaCat) 0.662 µM | Potency (KB-3-1) 0.469 µM | Potency (NIH3T3 [1]) 0.833 µM | Potency (MCC-13) 0.526 µM | Potency (MKL-1) 0.418 µM | Potency (UISO) 0.235 µM | Potency (WaGa) 0.118 µM

C#CCC(Cc1cnc2nc(N)nc(N)c2n1)c1ccc(C(=O)N[C@@H](CCC(=O)O)C(=O)O)cc1 (stereo partly drawn)
inactive: Potency (MCC-26) | Potency (MKL-2)
active: Potency (HEK293) 0.0418 µM | Potency (HaCat) 3.32 µM | Potency (KB-3-1) 0.146 µM | Potency (NIH3T3 [1]) 0.332 µM | Potency (WaGa) 0.526 µM

COc1cc(C)c(Sc2cnc(NC(=O)c3ccc(CNC(C)C(C)(C)C)cc3)s2)cc1C(=O)N1CCN(C(C)=O)CC1 (stereo not drawn)
inactive: Potency (MCC-13)
active: Potency (HEK293) 14.8 µM | Potency (HaCat) 26.4 µM | Potency (KB-3-1) 11.8 µM | Potency (MKL-1) 20.9 µM | Potency (UISO) 18.7 µM | Potency (WaGa) 16.6 µM

C[C@H]1COc2c(N3CCN(C)CC3)c(F)cc3c(=O)c(C(=O)O)cn1c23
inactive: max response (CRL-7250) -8.35% | max response (KB-3-1) 6.8% | outcome (NIH3T3 [1]) | Potency (MCC-13) | Potency (MCC-26) | Potency (MKL-1) | Potency (MKL-2) | outcome (NIH3T3 [2]) | Potency (UISO) | Potency (WaGa)

C=CC(=O)Nc1cccc(Nc2nc(NC3CCC(N(C)C)CC3)nc3c2ncn3C(C)C)c1 (stereo not drawn)
active: Potency (CRL-7250) 0.59 µM | Potency (HaCat) 7.43 µM | Potency (NIH3T3 [1]) 14.8 µM | Potency (MKL-1) 0.0074 µM | Potency (MKL-2) 0.0166 µM | Potency (UISO) 0.418 µM

O=C1NCCc2[nH]c(-c3ccncc3)cc21
active: Potency (CRL-7250) 7.43 µM | Potency (NIH3T3 [1]) 23.5 µM | Potency (MKL-2) 13.2 µM | Potency (UISO) 4.18 µM

C[C@@H](Cc1cc2c(c(C(N)=O)c1)N(CCCO)CC2)NCCOc1ccccc1OCC(F)(F)F
inactive: max response (KB-3-1) -7.67% | Potency (MCC-13) | Potency (MCC-26) | Potency (MKL-1) | Potency (MKL-2) | Potency (UISO) | Potency (WaGa) | Potency (JEG-3)
active: Potency (CRL-7250) 20.6 µM

CC(C)(O)CC[C@@H](O)[C@](C)(O)[C@H]1CC[C@@]2(O)C3=CC(=O)[C@@H]4C[C@@H](O)[C@@H](O)C[C@]4(C)[C@@H]3CC[C@]12C
inactive: max response (HEK293) -3.79% | max response (HaCat) -11.3% | max response (KB-3-1) -6.66% | max response (NIH3T3 [1]) 0.822% | Potency (MCC-13) | Potency (MCC-26) | Potency (MKL-1) | Potency (MKL-2) | Potency (UISO) | Potency (WaGa)

O=S(=O)(O)CCSSCCS(=O)(=O)O
inactive: outcome (HEK293) | max response (HaCat) -4.2% | max response (KB-3-1) 4.37% | max response (NIH3T3 [1]) -4.2% | Potency (HEK293T [3]) | Potency (MCC-13) | Potency (MCC-26) | Potency (MKL-1) | Potency (MKL-2) | Potency (UISO) | Potency (WaGa)

CN1CCc2c(c3ccccc3n2Cc2ccc(C(=O)NO)cc2)C1
active: Potency (KB-3-1) 26.4 µM | Potency (WaGa) 20.9 µM
inactive: max response (CRL-7250) -28.2% and -9.31% | Potency (MCC-13) | Potency (MCC-26) | Potency (C33A) | Potency (CASKI) | Potency (Es-2) | Potency (HeLa) | Potency (Hek293T [4]) | Potency (JEG-3)

CC(O)(C#Cc1ccc2c(c1)N(c1nc(N)ncc1Cl)CC2)c1nccs1 (stereo not drawn)
active: Potency (HEK293) 26.4 µM
inactive: max response (HaCat) -12.6% | max response (KB-3-1) -15.7% | max response (NIH3T3 [1]) -24.2% | Potency (MCC-13) | Potency (MCC-26) | Potency (MKL-1) | Potency (MKL-2) | Potency (UISO) | Potency (WaGa) | Potency (C33A) | Potency (CASKI) | Potency (Es-2) | Potency (HeLa) | Potency (Hek293T [4]) | Potency (JEG-3)

COc1ccc(S(=O)(=O)Nc2cc(-c3c(O)ccc4ccccc34)c(O)c3ccccc23)cc1
active: Potency (MKL-2) 26.4 µM | Potency (UISO) 0.166 µM
inactive: max response (CRL-7250) -21.5% | max response (HaCat) -11.6% | outcome (NIH3T3 [1]) | Potency (MCC-13) | Potency (MCC-26) | outcome (NIH3T3 [2])
